Measured values from PubChem BioAssay (NCATS).
Inconclusive results are not listed. Where a call stands in place of a potency, no number is given. Unmarked numbers belong to inactive results. Calls of active or inactive are those of the source. Calls come from the whole dose curve; as a rule, active = well fitted inhibition curve with a large enough effect; inconclusive = small, poorly fitted or top-dose-only effect; inactive = no such curve, though single readings can be large or run the other way.
Potency is the fitted concentration of half-maximal effect.

Each compound was assayed on Zika virus NS2B-NS3 protease (unlinked complex) (assay: Primary screen GU Rhodamine qHTS for Zika virus inhibitors: Unlinked NS2B-NS3 protease assay (AID 1347159; note: nearly all actives have a fitted effect of over 60% in size)). Conditions: Recombinant ZIKV NS2B-NS3 protease, Rhodamine110 substrate fluorescence; series mostly up to 107 µM.
How it was run: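 In dose–response format, inhibition of unlinked protease (25 nM) was measured with 1.5 microM bis-peptide Rhodamine110 substrate. Aprotinin served as the intraplate control.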
`O=C(c1ccccn1)N(Cc1cccs1)C1(C(=O)NC2CCCCC2)CCCCC1` was tested, and the Potency was “inactive”.
For `COc1ccc(NC(=O)C2C[C@H](C)CC[C@H]2C(C)C)cc1` (stereo partly specified), the Potency was “inactive”.
For `Cc1ccc(NC(=O)N2CCN(c3nc(N)nc4sc(-c5cccnc5)nc34)CC2)cc1`, the Potency was “inactive”.
For `Cc1ccc(CNc2ncnc3ccc(-c4ccc(CO)o4)cc23)o1`, the Potency was “inactive”.
For `COc1ccccc1OCCN1CC(COc2cccc3[nH]c4ccccc4c23)OCC1=O` (stereo unspecified), the Potency was “inactive”.
In the case of `CCC(C)C1NC(=O)C(Cc2ccccc2)NC(=O)C(CCCCCC(=O)C(O)CO)NC(=O)C2CCCCN2C1=O` (stereo unspecified), the Potency is reported as “inactive”.
For `CCN(c1cc(-c2ccc(CN3CCOCC3)cc2)cc(C(=O)NCc2c(C)cc(C)[nH]c2=O)c1C)C1CCOCC1`, the Potency was “inactive”.
In the case of `CCCc1cc(C)[nH]c(=O)c1CNC(=O)c1cc(-c2ccnc(N3CCN(C)CC3)c2)cc2c1cnn2C(C)C`, the Potency is reported as “inactive”.
For `O=C(NCCCNC(=O)c1ccc[nH]c1=O)c1cc(-c2ccccc2)on1`, the Potency was “inactive”.
For `COc1cc(C(C)C)c(Oc2cnc(N)nc2N)cc1I`, the Potency was “inactive”.
With `COc1ccncc1C(=O)NC(=O)Nc1ccc(-c2ccccc2)c(C(F)(F)F)c1` the Potency was “inactive”.
With `Cc1cc(C(=O)Cn2cc(C#N)ccc2=O)c(C)n1Cc1ccccc1` the Potency was “inactive”.
In the case of `Fc1ccc(-n2cc(CCCCN3CCC4(CC3)OCc3ccccc34)c3ccccc32)cc1`, the Potency is reported as “inactive”.
In the case of `CCCC1(CCC)CCC2(CCN(CCCN(CC)CC)C2)CC1`, the Potency is reported as “inactive”.
`CC(=O)O[C@H]1C[C@H](OC(C)=O)[C@]2(C)[C@H](CC[C@@]34O[C@@H]3C3=C(C)C(=O)O[C@@H]3C[C@H]42)C1(C)C` was tested, and the Potency was “inactive”.
For `C=CC(=O)N1CCC[C@@H](n2nc(-c3cccc(C(=O)Nc4ccc(C(C)C)c(C)c4)c3)c3c(N)ncnc32)C1`, the Potency was “inactive”.
`CC(=O)O[C@@H]1[C@H](O[C@@H]2O[C@@H](CO)[C@H](O)[C@H]2O)[C@@H](O[C@@H]2O[C@@H](C)[C@H](O[C@@H]3OC[C@@H](O)[C@H](O)[C@H]3O)[C@@H](O)[C@H]2O)[C@H](OC(=O)[C@]23CCC(C)(C)C[C@H]2C2=CCC4[C@@]5(C)CC[C@H](O[C@@H]6O[C@H](C(=O)O)[C@@H](O)[C@H](O)[C@H]6O[C@@H]6O[C@H](CO)[C@H](O)[C@H](O)[C@H]6O)[C@@](C)(C=O)C5CC[C@@]4(C)[C@]2(C)C[C@H]3O)O[C@@H]1C` (stereo partly specified) was tested, and the activity change, negative = inhibition was 1.92% [at 19.1 µM].
For `COc1cc(/C=C2\CCCN([C@@H](C)c3ccc(F)cc3)C2=O)ccc1-n1cnc(C)c1`, the Potency was “inactive”.
With `CC(C)S(=O)(=O)c1ccc2nccc(Nc3ccc4scnc4c3)c2c1` the Potency was “inactive”.
In the case of `COc1ccccc1C(=O)Nc1cc2c(cc1N1CCCC1)n(C)c(=O)n2C`, the Potency is reported as “inactive”.
`Cc1ccc(S(=O)(=O)NCc2ccc(C(=O)NCCN(Cc3ccccc3)C(C)C)cc2)cc1` was tested, and the Potency was “inactive”.
In the case of `COc1ccc(-c2ccc3c(N4CCOCC4C)nc(N4CCOCC4C)nc3n2)cc1CO` (stereo unspecified), the Potency is reported as “inactive”.
In the case of `Cn1c(=O)c(F)c(Nc2ccc(I)cc2F)c2c(=O)n(CC(O)CO)cnc21` (stereo unspecified), the Potency is reported as “inactive”.
In the case of `COC1CC(=O)C23C(=O)NC(Cc4c[nH]c5ccccc45)C2C(C)C2(C)OC2C3/C=C/CC(C)CC1O` (stereo unspecified), the Potency is reported as “inactive”.
In the case of `Cc1ccc(C)c(NS(=O)(=O)c2cc(C(=O)Nc3ccccc3-c3ccccc3)ccc2C)c1`, the Potency is reported as “inactive”.
`COc1ccc(C2(N(C)C(=O)c3ccc(NC(=O)c4ccco4)cc3)CCOCC2)cc1` was tested, and the Potency was “inactive”.
For `C=C1C(=O)OC2CC(C)=C(C(C)CCCOC(C)=O)C(OC(=O)CC(C)CC)C12` (stereo unspecified), the Potency was “inactive”.
For `CCCc1cc2c(N3CCN(C4=NCC(C)(C)S4)CC3)ncnc2s1`, the Potency was “inactive”.
In the case of `CCCC(CCC)C(=O)NCc1ccc2c(cnn2-c2ccccc2OC)c1`, the Potency is reported as “inactive”.
For `CN1CCc2cc3c(cc2C(=O)Cc2cc4c(cc2C1)OCO4)OCO3`, the Potency was “inactive”.
With `C[C@@H](NC(=O)c1ccc(C#Cc2cccc(F)c2)cn1)C(C)(C)O` the Potency was “inactive”.
For `CC(=O)N1CCN(CCOc2ccc(C3CCN(C4=Nn5c(nnc5C(F)(F)F)CC4)CC3)cc2)CC1`, the Potency was “inactive”.
In the case of `CC(=O)OC/C(=C/C(=O)O)CC[C@@H]1C(C=O)=CC[C@@H]2C(C)(C)CCC[C@@]12C`, the Potency is reported as 10 µM (active).
With `CCCn1cc2c(nc(NC(=O)Nc3ccc(OC)cc3)n3nc(-c4ccco4)nc23)n1` the Potency was “inactive”.
In the case of `Fc1ccc(N2CCN(CCC3OCCc4ccccc43)CC2)cc1` (stereo unspecified), the Potency is reported as “inactive”.
For `CCC(C)CNCC(=O)N1CCC2SC=CC2C1COc1cccc(C)c1` (stereo unspecified), the Potency was “inactive”.
